Assay results as given in PubChem BioAssay AID1159580 (chemical genetic matrix, 2015).
“And” between values parts separate entries of the source, which are not always exact repeats. Identical values can stand only once. The campaign covered roughly 5,500 compounds. About 2,000 (36%) were called active. About 18% were inconclusive and are not listed. Cut-off read from the data, not from the text of the source: active = normalized growth mostly below about 0.91 (no sharp cut-off); inconclusive = no clear call, values can overlap the other calls; inactive = mostly above about 0.92. The list shows a part of the results.

Assay: chemical genetic growth profiling, strain panel (AID 1159580);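 note: tested at 20 µM; growth read once vehicle control cultures reached saturation at 30 °C; 1 = growth at the plate median or of vehicle wells; lower values mean less growth of the strain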
Conditions: S. cerevisiae deletion strains, growth OD
[1] = locus YAL013W, strain DEP1, hits give low values
[2] = locus YBR229C, strain ROT2, hits give low values
[3] = locus YCL061C, strain MRC1, hits give low values
[4] = locus YDL101C, strain DUN1, hits give low values
[5] = locus YEL061C, strain CIN8, hits give low values
[6] = locus YGR078C, strain PAC10, hits give low values
[7] = locus YHR030C, strain SLT2, hits give low values
[8] = locus YJR043C, strain POL32, hits give low values
[9] = locus YJR075W, strain HOC1, hits give low values
[10] = locus YLR039C, strain RIC1, hits give low values
[11] = locus YLR262C, strain YPT6, hits give low values
[12] = locus YMR263W, strain SAP30, hits give low values
[13] = locus YNL153C, strain GIM3, hits give low values
[14] = locus YNL322C, strain KRE1, hits give low values

Measured: normalized growth

Cc1ccc(OCc2nnc(SCC(=O)Nc3cccc4c3OCO4)n2-c2ccccc2)c2c1CCC2
inactive: [1] 1.01 | [2] 1.01 | [3] 1 | [4] 0.992 | locus YDR150W, strain NUM1, hits give low values 0.982 | [5] 0.99 | [6] 1 | locus YGR229C, strain SMI1, hits give low values 0.993 | [7] 1 | locus YHR087W, strain rtc3, hits give low values 0.992 | [8] 1 | [9] 1.01 | locus YKL190W, strain CNB1, hits give low values 0.973 | [10] 0.991 | locus YLR058C, strain SHM2 (second series), hits give low values 1.01 | locus YLR085C, strain ARP6, hits give low values 0.995 | [11] 0.985 | locus YML094W, strain GIM5, hits give low values 0.98 | locus YMR219W, strain ESC1, hits give low values 0.999 | [12] 1.01 | locus YNL128W, strain TEP1, hits give low values 0.984 | [13] 1 | locus YNL298W, strain CLA4 (second series), hits give low values 0.988 | [14] 0.992 | locus YNR030W, strain Alg12, hits give low values 0.995 | locus YPL055C, strain LGE1, hits give low values 0.991 | locus YPL241C, strain CIN2, hits give low values 0.999 | locus YPR135W, strain CTF4, hits give low values 1.02

C[C@H](CCC(=O)O)[C@H]1CCC2C3C(CC[C@@]21C)[C@@]1(C)CC[C@@H](O)C[C@H]1C[C@H]3O (some centres undefined)
active: locus YDR137W, strain rgp1, hits give low values 0.786 | locus YLR262C, strain YPT6 (second series), hits give low values 0.799 | locus YOL147C, strain pex11, hits give low values 1.07 [resistant] | locus YOR231W, strain MKK1, hits give low values 0.849
inactive: [1] 1.02 | locus YAL021C, strain ccr4, hits give low values 1.01 | locus YAL026C, strain drs2, hits give low values 0.987 | locus YAL030W, strain snc1, hits give low values 1.02 | locus YBL061C, strain skt5, hits give low values 1.02 | locus YBR009C, strain hhf1, hits give low values 0.973 | locus YBR021W, strain FUR4, hits give low values 1.02 | locus YBR023C, strain chs3, hits give low values 1.01 | locus YBR171W, strain sec66, hits give low values 1 | [2] 1.02 | locus YBR231C, strain swc5, hits give low values 1.03 | locus YBR279W, strain paf1, hits give low values 1.01 | locus YCL011C, strain gbp2, hits give low values 1 | locus YCL016C, strain dcc1, hits give low values 0.982 | locus YCL029C, strain bik1, hits give low values 1.05 | [3] 0.998 | locus YCL069W, strain vba3, hits give low values 1.02 | locus YCR088W, strain abp1, hits give low values 1.02 | locus YDL005C, strain med2, hits give low values 1.01 | locus YDL035C, strain GPR1, hits give low values 0.985 | locus YDL040C, strain nat1, hits give low values 1.01 | locus YDL074C, strain BRE1, hits give low values 1.09 | [4] 1.02 | locus YDL134C, strain PPH21, hits give low values 1 | locus YDL185W, strain tfp1, hits give low values 1.07 | locus YDL192W, strain arf1, hits give low values 1.05 | locus YDR001C, strain nth1, hits give low values 1.02 | locus YDR069C, strain doa4, hits give low values 1.01 | locus YDR101C, strain arx1, hits give low values 1.04 | locus YDR159W, strain sac3, hits give low values 1.02 | locus YDR162C, strain NBP2, hits give low values 1.02 | locus YDR195W, strain ref2 1.13 | locus YDR297W, strain sur2, hits give low values 1.02 | locus YDR318W, strain mcm21, hits give low values 1.03 | locus YDR334W, strain swr1, hits give low values 1.04 | locus YDR335W, strain msn5, hits give low values 1.02 | locus YDR388W, hits give low values 1.04 | locus YDR392W, strain spt3, hits give low values 0.923 | locus YDR502C, strain sam2, hits give low values 1.04 | locus YEL003W, strain gim4, hits give low values 0.998 | locus YEL037C, strain rad23, hits give low values 1.02 | locus YEL061C, strain CIN8 (second series), hits give low values 1.02 | [5] 1.02 | locus YER015W, strain faa2, hits give low values 1.05 | locus YER016W, strain bim1, hits give low values 1.01 | locus YER110C, hits give low values 1.05 | locus YER111C, strain swi4, hits give low values 1.02 | locus YER155C, strain BEM2 (second series), hits give low values 1.05 | locus YER155C, strain BEM2, hits give low values 1.04 | locus YER167W, strain BCK2, hits give low values 1.03 | locus YFR010W, strain ubp6, hits give low values 1.03 | locus YGL078C, strain dbp3, hits give low values 0.953 | locus YGL086W, strain mad1, hits give low values 1.03 | locus YGL167C, strain pmr1, hits give low values 1.02 | locus YGL173C, strain kem1, hits give low values 0.969 | locus YGL227W, strain vid30, hits give low values 1.02 | locus YGL240W, strain doc1, hits give low values 1.02 | locus YGL248W, strain PDE1, hits give low values 1.01 | locus YGL253W, strain hxk2, hits give low values 1.01 | [6] 1.03 | locus YGR135W, strain pre9, hits give low values 1.02 | locus YGR252W, strain gcn5, hits give low values 0.929 | locus YHR013C, strain ard1, hits give low values 1.06 | locus YHR027C, strain rpn1, hits give low values 1.01 | [7] 1.05 and 0.889 | locus YHR079C, strain IRE1 (second series), hits give low values 1.05 | locus YHR079C, strain IRE1, hits give low values 0.87 | locus YHR094C, strain hxt1, hits give low values 1.05 | locus YHR129C, strain ARP1, hits give low values 1.03 | locus YHR142W, strain chs7, hits give low values 0.993 | locus YHR200W, strain rpn10, hits give low values 1.06 | locus YIL066C, strain RNR3, hits give low values 1.03 | locus YIL073C, strain SPO22, hits give low values 1.12 | locus YIL125W, strain kgd1, hits give low values 1.05 | locus YIR030C, strain dcg1, hits give low values 1.05 | locus YJL092W, strain hpr5, hits give low values 1.03 | locus YJL095W, strain BCK1 (second series), hits give low values 1.02 | locus YJL095W, strain BCK1, hits give low values 1.04 and 0.89 | locus YJL115W, strain asf1, hits give low values 1.03 | locus YJL129C, strain trk1, hits give low values 1.03 | locus YJL134W, strain LCB3, hits give low values 1.03 | locus YJL154C, strain vps35, hits give low values 1.03 | locus YJL164C, strain tpk1, hits give low values 0.992 | locus YJL166W, strain qcr8, hits give low values 0.979 | locus YJL168C, strain set2, hits give low values 1.05 | locus YJL187C, strain SWE1 (second series), hits give low values 1 | locus YJL187C, strain SWE1, hits give low values 1.02 | [8] 0.999 | locus YJR066W, strain TOR1, hits give low values 0.862 | [9] 1.04 | locus YKL009W, strain mrt4, hits give low values 0.9 | locus YKL068W, hits give low values 1.03 | locus YKL085W, strain MDH1 (second series), hits give low values 1.03 | locus YKL085W, strain MDH1, hits give low values 1.03 | locus YKL160W, strain elf1, hits give low values 0.974 | locus YKR001C, strain vps1, hits give low values 1.09 | locus YKR026C, strain gcn3, hits give low values 1.03 | locus YKR091W, strain srl3, hits give low values 1.01 | locus YLL001W, strain dnm1, hits give low values 0.991 | locus YLL026W, hits give low values 1.02 | locus YLL041C, strain sdh2, hits give low values 1.03 | locus YLR027C, strain aat2, hits give low values 1.01 | [10] 1.02 | locus YLR058C, strain SHM2, hits give low values 1.01 | locus YLR102C, strain apc9, hits give low values 1.05 | locus YLR113W, strain HOG1, hits give low values 0.923 | locus YLR221C, strain rsa3, hits give low values 0.954 | locus YLR258W, strain gsy2, hits give low values 0.996 | [11] 0.99 | locus YLR268W, strain sec22, hits give low values 1.03 | locus YLR320W, strain mms22, hits give low values 0.955 | locus YLR330W, strain CHS5, hits give low values 1.04 | locus YLR342W, strain FKS1 (second series), hits give low values 1.04 | locus YLR342W, strain FKS1, hits give low values 1 | locus YLR357W, strain rsc2, hits give low values 1.09 | locus YLR370C, strain arc18, hits give low values 0.993 | locus YLR371W, strain rom2, hits give low values 1.07 | locus YLR384C, strain iki3, hits give low values 1.01 | locus YLR418C, strain cdc73, hits give low values 1.03 | locus YML016C, strain PPZ1, hits give low values 1.02 | locus YML032C, strain rad52, hits give low values 1.02 | locus YML120C, strain ndi1, hits give low values 0.962 | locus YML124C, strain tub3, hits give low values 1.05 | locus YMR058W, strain fet3, hits give low values 1.01 | locus YMR078C, strain ctf18, hits give low values 1.08 | locus YMR125W, strain sto1, hits give low values 1.04 | locus YMR129W, hits give low values 1.01 | locus YMR205C, strain PFK2, hits give low values 0.989 | locus YMR223W, strain ubp8, hits give low values 1.01 | locus YMR231W, strain pep5, hits give low values 0.993 | [12] 1.02 | locus YMR307W, strain GAS1, hits give low values 1.1 | locus YNL067W, strain RPL9B, hits give low values 0.999 | locus YNL071W, strain lat1, hits give low values 1.01 | [13] 1 | locus YNL183C, strain NPR1, hits give low values 0.854 | locus YNL209W, strain ssb2, hits give low values 1.02 | locus YNL233W, strain BNI4, hits give low values 1.05 | locus YNL248C, strain rpa49, hits give low values 1.01 | locus YNL250W, strain rad50, hits give low values 1.03 | locus YNL271C, strain bni1, hits give low values 1.01 | locus YNL298W, strain CLA4, hits give low values 0.977 | locus YNL307C, strain MCK1, hits give low values 1.04 | locus YNL322C, strain KRE1 (second series), hits give low values 1.02 | [14] 1.03 | locus YNR049C, strain mso1, hits give low values 1.01 | locus YNR052C, strain pop2, hits give low values 0.994 | locus YOL012C, strain htz1 1.83 | locus YOR001W, strain rrp6, hits give low values 0.979 | locus YOR061W, strain CKA2, hits give low values 1.06 | locus YOR069W, strain VPS5, hits give low values 1.03 | locus YOR070C, strain gyp1, hits give low values 1.01 | locus YOR080W, strain dia2, hits give low values 1.02 | locus YOR083W, strain WHI5, hits give low values 0.971 | locus YOR106W, strain vam3, hits give low values 0.928 | locus YOR136W, strain idh2, hits give low values 1.06 | locus YOR144C, strain elg1, hits give low values 1.04 | locus YOR184W, strain ser1, hits give low values 1.01 | locus YOR265W, strain rbl2, hits give low values 1.01 | locus YOR270C, strain vph1, hits give low values 0.964 | locus YOR290C, strain snf2, hits give low values 0.979 | locus YOR316C, strain cot1, hits give low values 1.05 | locus YPL051W, strain arl3, hits give low values 0.978 | locus YPL078C, strain atp4, hits give low values 0.982 | locus YPL106C, strain sse1, hits give low values 1.08 | locus YPL240C, strain hsp82, hits give low values 1.01 | locus YPL256C, strain CLN2, hits give low values 0.952 | locus YPR119W, strain clb2, hits give low values 1.03 | locus YPR141C, strain kar3, hits give low values 1.06 | locus YPR163C, strain tif3, hits give low values 1.06 | locus YPR167C, strain met16, hits give low values 1.05 | strain wtn01, hits give low values 1.06
